Measurements from PubChem BioAssay (EPA / NIEHS).
Several values for one entry are separate records, joined by “and”; a condition that tells them apart may be missing. Equal values may be shown once. Where a structure was tested more than once in an assay, its records may differ in their call. Activity calls are given as the source filed them. Rule for the calls: active = hit-call score of the fitted dose curve at least 0.9, where 1 is the maximum; inactive = score below 0.9.

Read-out: E-selectin (Homo sapiens) (UniProt P16581)
Experiment: BSK_IMphg_ESelectin: BioMAP Diversity Plus: IMphg Assay for Eselectin Biomarker Activity (AID 2284291)
Details: primary human endothelial cells with macrophages
Protocol: BSK_IMphg is a cell-based, multiplexed-readout assay that uses venular endothelial cells and macrophages, a human vascular primary cell, with measurements taken at 24 hours after chemical dosing in a microplate: 96-well plate.BSK_IMphg_ESelectin is an assay component measured in the BSK_IMphg assay. It measures E-selectin antibody related to regulation of gene expression using ELISA technology.Data from the assay component BSK_IMphg_ESelectin was analyzed at the endpoint, BSK_IMphg_ESelectin, in the positive analysis fitting direction relative to DMSO as the negative control and baseline of activity. Using a type of binding reporter, gain or loss-of-signal activity can be used to understand protein changes. To generalize the intended target to other relatable targets, this assay endpoint is annotated to the 'cell adhesion molecules' intended target family, where the subfamily is 'selectins'.
The levels of cell surface (or secreted, indicated by the prefix "s") biomarker endpoints were measured by ELISA. Overt cytotoxicity to cells in confluent adherent cultures (all systems other than the BT system) was assessed by measuring total protein levels using sulforhodamine B (SRB) staining in parallel cultures at the time of biomarker measurements, indicated as SRB endpoints. For proliferation assays for adherent cell types, individual cell types are cultured at sub-confluence and relative cell numbers quantified by SRB staining at time points optimized for each system (48 h: 3C and CASM3C systems; 72 h: BT and HDF3CGF systems; 96 h: SAg system). SRB was performed by staining cells with 0.1% SRB after fixation with 10% TCA and reading wells at 560 nm.Viability and proliferation of PBMC (T cells) was quantified by Alamar Blue reduction for the SAg and BT systems. For PBMC viability (referred to as PBMC Cytotoxicity within the assay endpoint names), cells were plated (75,000/well in a 96-well plate) and then chemical samples added for 1 h before addition of activators, SEB and TSST-1 (20 ng/mL final concentration each). Cells were incubated for 90 h. Then, Alamar Blue (20 uL/well) (Invitrogen, Cat DAL1100) was added for 6 h, and the plates were read with a fluorescence microplate reader at 546/580 nm (excitation/emission). For PBMC proliferation, cells were plated and activated as above but incubated for only 16 h prior to addition of Alamar Blue. Plates were read after 6 h.

Sequence of E-selectin (Homo sapiens) (P16581 whole entry, looked up): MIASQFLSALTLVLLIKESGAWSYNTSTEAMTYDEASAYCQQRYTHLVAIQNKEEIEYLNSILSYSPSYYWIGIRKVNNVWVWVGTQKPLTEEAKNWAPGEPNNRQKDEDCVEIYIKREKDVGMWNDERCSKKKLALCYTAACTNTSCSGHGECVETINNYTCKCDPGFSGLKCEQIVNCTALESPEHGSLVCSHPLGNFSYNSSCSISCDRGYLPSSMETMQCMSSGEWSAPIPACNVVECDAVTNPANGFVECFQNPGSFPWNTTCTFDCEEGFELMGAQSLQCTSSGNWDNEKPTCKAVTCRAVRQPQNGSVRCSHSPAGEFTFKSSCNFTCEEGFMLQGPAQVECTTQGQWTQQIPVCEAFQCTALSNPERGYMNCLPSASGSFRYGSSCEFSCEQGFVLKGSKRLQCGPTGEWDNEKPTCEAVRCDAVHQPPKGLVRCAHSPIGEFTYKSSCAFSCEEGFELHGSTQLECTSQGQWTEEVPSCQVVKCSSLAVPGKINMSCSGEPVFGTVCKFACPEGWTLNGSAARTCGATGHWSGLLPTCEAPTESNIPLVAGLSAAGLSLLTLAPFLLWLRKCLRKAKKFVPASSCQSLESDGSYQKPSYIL

SMILES | outcome | AC50
FC(F)(F)C(F)(C(F)(F)F)C(F)(F)C(F)(F)CC1CO1 (stereo unspecified) | inactive | 
O=C(O)C(F)(F)C(F)(F)C(=O)O | inactive | 
COC(=O)C(F)(F)C(F)(F)OC(F)(C(F)(F)F)C(F)(F)OC(F)=C(F)F (stereo unspecified) | inactive | 
O=C(O)C(F)(OC(F)(F)C(F)(F)C(F)(F)F)C(F)(F)F (stereo unspecified) | inactive | 
O=C(O)C(F)(F)OC(F)(F)C(F)(F)OC(F)(F)F | inactive | 
CC(O)C(F)(F)C(F)(F)F (stereo unspecified) | inactive | 
OCC(F)(F)OC(F)(F)C(F)(F)OC(F)(F)C(F)(F)OC(F)(F)F |  | 38.6 µM (active) and 44.3 µM (active)
O=C(O)C=CC(F)(C(F)(F)F)C(F)(F)F | inactive | 
O=S(=O)(F)C(F)(F)C(F)(F)C(F)(F)C(F)(F)C(F)(F)C(F)(F)C(F)(F)C(F)(F)F | inactive | 
NC(=O)C(F)(F)C(F)(F)F | inactive | 
C=CC(=O)OCC(F)(F)C(F)F | inactive | 44.6 µM (active)
O=C(O)C(F)(F)OC(F)(F)C(F)(F)OC(F)(F)C(=O)O | inactive | 
OCC(F)(F)OC(F)(F)C(F)(F)OC(F)(F)C(F)(F)OC(F)(F)CO | inactive | 5.2 µM (active)
OCC(F)(F)OC(F)(F)C(F)(F)OC(F)(F)CO | inactive | 
